Experimental data from PubChem BioAssay AID1159580 (chemical genetic matrix, 2015).
In all, about 5,500 compounds went through this assay and about 2,000 (36%) were called active. Roughly 18% stayed inconclusive and do not appear here. No stated cut-off is given here; in the data, active means normalized growth mostly below about 0.91 (no sharp cut-off); inconclusive means no clear call, values can overlap the other calls; inactive means mostly above about 0.92. The list shows a part of the results.

Test: chemical genetic growth profiling, strain panel (AID 1159580);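 further: tested at 20 µM; growth read once vehicle control cultures reached saturation at 30 °C; 1 = growth at the plate median or of vehicle wells; lower values mean less growth of the strain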
Conditions: growth OD

Measured: normalized growth

COc1ccc(C2Sc3ccccc3N(CCN(C)C)C(=O)C2OC(C)=O)cc1 (stereo not given)
inactive: S. cerevisiae deletion strains, locus YKL009W, strain mrt4, hits give low values 1.04 | S. cerevisiae deletion strains, locus YKL068W, hits give low values 1.02 | S. cerevisiae deletion strains, locus YKL085W, strain MDH1 (second series), hits give low values 1.03 | S. cerevisiae deletion strains, locus YKL085W, strain MDH1, hits give low values 1.03 | S. cerevisiae deletion strains, locus YKL160W, strain elf1, hits give low values 0.972 | S. cerevisiae deletion strains, locus YKL190W, strain CNB1, hits give low values 0.994 | S. cerevisiae deletion strains, locus YKR001C, strain vps1, hits give low values 1.04 | S. cerevisiae deletion strains, locus YKR026C, strain gcn3, hits give low values 0.931 | S. cerevisiae deletion strains, locus YKR091W, strain srl3, hits give low values 0.983 | S. cerevisiae deletion strains, locus YLL001W, strain dnm1, hits give low values 0.944 | S. cerevisiae deletion strains, locus YLL026W, hits give low values 0.983 | S. cerevisiae deletion strains, locus YLL041C, strain sdh2, hits give low values 0.956 | S. cerevisiae deletion strains, locus YLR027C, strain aat2, hits give low values 0.974 | S. cerevisiae deletion strains, locus YLR039C, strain RIC1, hits give low values 1.04 | S. cerevisiae deletion strains, locus YLR058C, strain SHM2, hits give low values 1.01 | S. cerevisiae deletion strains, locus YLR102C, strain apc9, hits give low values 1.04 | S. cerevisiae deletion strains, locus YLR113W, strain HOG1, hits give low values 1.01 | S. cerevisiae deletion strains, locus YLR221C, strain rsa3, hits give low values 0.989 | S. cerevisiae deletion strains, locus YLR258W, strain gsy2, hits give low values 0.974 | S. cerevisiae deletion strains, locus YLR262C, strain YPT6 (second series), hits give low values 0.977 | S. cerevisiae deletion strains, locus YLR262C, strain YPT6, hits give low values 1.04 | S. cerevisiae deletion strains, locus YLR268W, strain sec22, hits give low values 1.03 | S. cerevisiae deletion strains, locus YLR320W, strain mms22, hits give low values 1.02 | S. cerevisiae deletion strains, locus YLR330W, strain CHS5, hits give low values 1.01 | S. cerevisiae deletion strains, locus YLR342W, strain FKS1 (second series), hits give low values 1.02 | S. cerevisiae deletion strains, locus YLR342W, strain FKS1, hits give low values 0.979 | S. cerevisiae deletion strains, locus YLR357W, strain rsc2, hits give low values 0.922 | S. cerevisiae deletion strains, locus YLR370C, strain arc18, hits give low values 0.973 | S. cerevisiae deletion strains, locus YLR371W, strain rom2, hits give low values 1.03 | S. cerevisiae deletion strains, locus YLR384C, strain iki3, hits give low values 0.941 | S. cerevisiae deletion strains, locus YLR418C, strain cdc73, hits give low values 1.06 | S. cerevisiae deletion strains, locus YML016C, strain PPZ1, hits give low values 1.01 | S. cerevisiae deletion strains, locus YML032C, strain rad52, hits give low values 1.06 | S. cerevisiae deletion strains, locus YML120C, strain ndi1, hits give low values 0.982 | S. cerevisiae deletion strains, locus YML124C, strain tub3, hits give low values 1.03 | S. cerevisiae deletion strains, locus YMR058W, strain fet3, hits give low values 0.986 | S. cerevisiae deletion strains, locus YMR078C, strain ctf18, hits give low values 1.04 | S. cerevisiae deletion strains, locus YMR125W, strain sto1, hits give low values 0.896 | S. cerevisiae deletion strains, locus YMR129W, hits give low values 0.975 | S. cerevisiae deletion strains, locus YMR205C, strain PFK2, hits give low values 0.98 | S. cerevisiae deletion strains, locus YMR223W, strain ubp8, hits give low values 1.04 | S. cerevisiae deletion strains, locus YMR231W, strain pep5, hits give low values 0.965 | S. cerevisiae deletion strains, locus YMR263W, strain SAP30, hits give low values 1 | S. cerevisiae deletion strains, locus YMR307W, strain GAS1, hits give low values 1.07 | S. cerevisiae deletion strains, locus YNL067W, strain RPL9B, hits give low values 1.02 | S. cerevisiae deletion strains, locus YNL071W, strain lat1, hits give low values 0.998 | S. cerevisiae deletion strains, locus YNL128W, strain TEP1, hits give low values 1.02 | S. cerevisiae deletion strains, locus YNL153C, strain GIM3, hits give low values 1.01 | S. cerevisiae deletion strains, locus YNL183C, strain NPR1, hits give low values 0.953 | S. cerevisiae deletion strains, locus YNL209W, strain ssb2, hits give low values 0.973 | S. cerevisiae deletion strains, locus YNL233W, strain BNI4, hits give low values 1.01 | S. cerevisiae deletion strains, locus YNL250W, strain rad50, hits give low values 1.07 | S. cerevisiae deletion strains, locus YNL271C, strain bni1, hits give low values 1.04 | S. cerevisiae deletion strains, locus YNL298W, strain CLA4, hits give low values 1.06 | S. cerevisiae deletion strains, locus YNL307C, strain MCK1, hits give low values 1.05 | S. cerevisiae deletion strains, locus YNL322C, strain KRE1 (second series), hits give low values 0.974 | S. cerevisiae deletion strains, locus YNL322C, strain KRE1, hits give low values 1.01 | S. cerevisiae deletion strains, locus YNR049C, strain mso1, hits give low values 0.977 | S. cerevisiae deletion strains, locus YNR052C, strain pop2, hits give low values 1.05 | S. cerevisiae deletion strains, locus YOL006C, strain TOP1, hits give low values 1.07 | S. cerevisiae deletion strains, locus YOL012C, strain htz1 1.17 | S. cerevisiae deletion strains, locus YOL147C, strain pex11, hits give low values 1.04 | S. cerevisiae deletion strains, locus YOR001W, strain rrp6, hits give low values 0.945 | S. cerevisiae deletion strains, locus YOR061W, strain CKA2, hits give low values 1.01 | S. cerevisiae deletion strains, locus YOR069W, strain VPS5, hits give low values 1.01 | S. cerevisiae deletion strains, locus YOR070C, strain gyp1, hits give low values 0.989 | S. cerevisiae deletion strains, locus YOR080W, strain dia2, hits give low values 0.973 | S. cerevisiae deletion strains, locus YOR083W, strain WHI5, hits give low values 0.976 | S. cerevisiae deletion strains, locus YOR106W, strain vam3, hits give low values 0.903 | S. cerevisiae deletion strains, locus YOR136W, strain idh2, hits give low values 1.04 | S. cerevisiae deletion strains, locus YOR144C, strain elg1, hits give low values 1.04 | S. cerevisiae deletion strains, locus YOR184W, strain ser1, hits give low values 1.07 | S. cerevisiae deletion strains, locus YOR231W, strain MKK1, hits give low values 1.01 | S. cerevisiae deletion strains, locus YOR265W, strain rbl2, hits give low values 0.974 | S. cerevisiae deletion strains, locus YOR270C, strain vph1, hits give low values 0.902 | S. cerevisiae deletion strains, locus YOR290C, strain snf2, hits give low values 0.998 | S. cerevisiae deletion strains, locus YOR316C, strain cot1, hits give low values 1.03 | S. cerevisiae deletion strains, locus YPL051W, strain arl3, hits give low values 0.977 | S. cerevisiae deletion strains, locus YPL055C, strain LGE1, hits give low values 1.04 | S. cerevisiae deletion strains, locus YPL078C, strain atp4, hits give low values 0.943 | S. cerevisiae deletion strains, locus YPL106C, strain sse1, hits give low values 0.976 | S. cerevisiae deletion strains, locus YPL240C, strain hsp82, hits give low values 0.972 | S. cerevisiae deletion strains, locus YPL241C, strain CIN2, hits give low values 1.01 | S. cerevisiae deletion strains, locus YPL256C, strain CLN2, hits give low values 0.991 | S. cerevisiae deletion strains, locus YPR119W, strain clb2, hits give low values 1.03 | S. cerevisiae deletion strains, locus YPR141C, strain kar3, hits give low values 1.06 | S. cerevisiae deletion strains, locus YPR163C, strain tif3, hits give low values 1.05 | S. cerevisiae deletion strains, locus YPR167C, strain met16, hits give low values 1.04 | S. cerevisiae deletion strains, strain wtn01, hits give low values 1.03 | S. cerevisiae strains, strain wild type, hits give low values 1.01
